Test [1] in a line: compounds altering circadian rhythm period length – cell-based, LOPAC library, luminescence reporter (AID 2774).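 Further: values are relative to mean of DMSO wells on each plate.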 The note with it: circadian reporter cells, at 7 µM, actives lie on both sides.
Test [2] concerns Hepatitis C virus NS3 helicase. Put plainly: blockers of NS3h binding to ssDNA – biochemical, fluorescence polarization, LOPAC1280 library, primary screen (AID 687035; in the data active means inhibition above about 37%). The note with it: Purified HCV NS3 helicase, Cy5-dT15 ssDNA binding fluorescence polarization; stronger effect = higher value; concentration not given here.
Test [3] can be described thus: compounds altering Cy5-DNA-NS3h complex signal – biochemical, LOPAC1280, artefact control for HCV NS3 helicase inhibitor project (AID 687037). The note with it: Cy5-DNA-NS3h complex fluorescence interference counterscreen. (A counterscreen serves to expose hits that act by an unwanted route or on another target.)
The nature of test [4]: viability loss in pontine glioma line – cell-based, SU-DIPG-XVII, MIPE5.0, CellTiter-Glo, qHTS, dose response (AID 1347060; cut-off not given, nearly all actives have AC50 up to about 26 µM;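 on AC50: cells exposed to compound for 48 hours before viability readout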). To be noted: CellTiter-Glo ATP luminescence. (In ATP-based viability assays light output follows the ATP content of the culture.)
A short description of test [5]: viability loss in pontine glioma line – cell-based, SU-DIPG-XIII, MIPE4.0, CellTiter-Glo, qHTS, dose response (AID 1347061; cut-off not given, nearly all actives have AC50 up to about 37 µM;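 further: cells exposed to compound for 48 hours before readout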). To be noted: CellTiter-Glo ATP luminescence.
Test [6] in a line: viability loss in pontine glioma line – cell-based, JHH-DIPG-1, MIPE4.0, CellTiter-Glo, qHTS, dose response (AID 1347062; cut-off not given, nearly all actives have AC50 up to about 27 µM;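 on AC50: cells exposed to compound for two days before readout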). To be noted: JHH-DIPG-1 viability, CellTiter-Glo ATP luminescence.
Test [7] in a line: viability loss in pontine glioma line – cell-based, SU-DIPG-IV, MIPE4.0, CellTiter-Glo, qHTS, dose response (AID 1347063; cut-off not given, nearly all actives have AC50 up to about 30 µM;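 further: compound exposure lasted 48 hours before the viability readout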). To be noted: CellTiter-Glo ATP luminescence.
Test [8] can be described thus: growth inhibition of DIPG cells – cell-based, MIPE4.0 library, CellTiter-Glo luminescence, qHTS (AID 1347066; cut-off not given, nearly all actives have AC50 up to about 30 µM;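 further: cells exposed to compound for 48 hours before readout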). To be noted: SU-DIPG-VI viability, CellTiter-Glo ATP luminescence.
Test [9] in a line: growth inhibition of DIPG cells – cell-based, MIPE5.0 library, qHTS (AID 1347068; cut-off not given, nearly all actives have IC50 up to about 30 µM;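 on IC50: cells exposed to compound for 48 hours before viability readout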). The note with it: SU-DIPG-XXV viability.
The nature of test [10]: blockers of cellular phospholipid synthesis – cell-based, LOPAC library, screen 4, primary screen (AID 1347384). To be noted: animal cells, phospholipid biosynthesis inhibition screen; at 10 µM.
A short description of test [11]: growth inhibition, single agent or in combination, cell-based, chromothripsis tumors, cisplatin or BGB combos (AID 1671449; in the data active means inhibition above about 80%;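 further: cells exposed for 96 hours; 0% = vehicle DMSO and 100% = killing by high DMSO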). To be noted: LFS_MB_P medulloblastoma cells.
Test [12] is described as follows: growth inhibition, single agent and combos, cell-based, chromothripsis tumors, cisplatin or BGB combos (AID 1671450; in the data active means inhibition above about 80%;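 further: cells exposed to compound for four days; 0% = vehicle DMSO and 100% = cell killing by high DMSO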). To be noted: HDN33 neuroblastoma cells, stronger effect = higher value.
A short description of test [13]: growth inhibition, single agents and combos, HTB85, cell-based, BGB or cisplatin IC20 combos, synergistic combos for chromothripsis tumors (AID 1671453; in the data active means inhibition above about 80%;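 further: cells exposed for 96 hours before readout; 0% = vehicle DMSO and 100% = high DMSO killing control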). The note with it: HTB85 osteosarcoma cells, drug combinations, stronger effect = higher value.
Test [14] is described as follows: growth inhibition, MDA-MB-436, cell-based, BGB or cisplatin combos, synergistic combos for chromothripsis tumors (AID 1671458).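 Further: cells exposed for 96 hours; 0% = vehicle DMSO and 100% = killing by high DMSO.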 To be noted: MDA-MB-436 breast carcinoma growth inhibition, drug combinations, stronger effect = higher value.
A short description of test [15]: BT084 cell growth, single and combined drugs, ICGC_MB145, cisplatin and BGB IC40 combos (AID 1671461; in the data active means inhibition above about 80%;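 further: cells exposed to drugs for 96 hours; 0% = vehicle DMSO and 100% = high DMSO full killing control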). The note with it: BT084 medulloblastoma cells, drug combinations, stronger effect = higher value.
Test [16] can be described thus: RCMB18 cell growth, single agent and combined, cisplatin and BGB IC40 combos (AID 1671462; in the data active means inhibition above about 80%;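 further: cells exposed to compound for four days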). To be noted: RCMB18 medulloblastoma cells, stronger effect = higher value.
Test [17] can be described thus: CRL1545 cell growth, single agent and combined, cisplatin and BGB IC20 combos (AID 1671464; in the data active means inhibition above about 80%;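 further: cells exposed to compound for 96 hours before readout; 0% = vehicle DMSO and 100% = high DMSO killing control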). To be noted: CRL1545 osteosarcoma cells, stronger effect = higher value.
Test [18] can be described thus: GFP-Q80 aggregate reduction, neuronal-like cells, cell-based, NGF-treated PC12, GFPQ80 (AID 1614).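 Further: lower means fewer inclusions and 0 means no inclusions at all.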 To be noted: PC12 NGF-treated GFP-polyQ80 inclusion reduction.
A short description of test [19]: P. berghei load reduction in hepatocytes – cell-based, HepG2, luciferase luminescence, HepG2 viability, primary screen (AID 624349; in the data active means parasite load remaining mostly below about 12%, no sharp cut-off; inactive means mostly above about 10%;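 further: 100% = mean of DMSO negative control wells on the same plate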). The note with it: P. berghei liver stage in HepG2, luciferase luminescence, concentration not given here; parasite load remaining: stronger effect = lower value; viability: measured here: HepG2 viability without parasites.
Test [20] in a line: JHH-DIPG-1 glioma cell viability, MIPE5.0 library, CellTiter-Glo luminescence, qHTS (AID 1347067; cut-off not given, nearly all actives have AC50 up to about 26 µM;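 further: cells exposed to compound for 48 hours before readout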). To be noted: JHH-DIPG-1 glioma viability, CellTiter-Glo ATP luminescence.
The mark [21] stands for this setting: measured here: with BGB IC20 combination, at 0.5 µM.
[22] abbreviates: measured here: with cisplatin IC20 combination, at 0.5 µM.

Several values for one entry are separate records, joined by “and”; a condition that tells them apart may be missing. Equal values may be shown once. Inconclusive results are not listed. Activity calls are given as the source filed them. Unless noted, how the calls were made is not given here.

As to `O=C1c2c(O)ccc(O)c2C(=O)c2c(NCCNCCO)ccc(NCCNCCO)c21`, the period change in test [1] is -1.74 h (active). Further, the inhibition – broadly, the drop in the measured response relative to a control, in per cent – was 119% (active) in test [2]; -22.5% (inactive) in test [11] (at 0.5 µM, stronger effect = higher value); -15.5% in test [11] (measured here: combination with BGB IC20, at 0.005 µM); -3.49% in test [11] (measured here: combination with BGB IC40, at 0.005 µM); -28% in test [11] (measured here: combination with BGB IC40, at 0.05 µM); -39.3% in test [11] (measured here: combination with cisplatin, at 0.5 µM, stronger effect = higher value). For the same compound, the inhibition in [11] (measured here: combination with cisplatin, at 5 µM, stronger effect = higher value) is 106%; in test [12] (BGB combo, at 5 µM) it was 98.9%; in test [12] (at 0.5 µM), 60.1% (inactive); in test [12] (cisplatin combo, at 5 µM), 99.3%; in test [12] (setting [21]), 57.7%; in test [12] (setting [22]), 53.6%. Further, the inhibition in test [12] (single agent, at 5 µM) is 99.3%; in [13] (at 0.5 µM) it was 94.8% (active); in test [13] (measured here: with BGB IC20, at 0.5 µM) it was 90.1%; in [13] (measured here: with BGB IC20, at 5 µM), 99.7%; in [13] (measured here: with cisplatin IC20, at 0.5 µM) it was 97.6%; in test [13] (measured here: with cisplatin IC20, at 5 µM), 99.8%. In addition, the inhibition in [13] (single agent, at 5 µM) is 99.8%; in [14] (at 0.5 µM), 53.4% (inactive); in test [14] (measured here: BGB combination, at 0.5 µM) it was 42.1%; in test [14] (measured here: BGB combination, at 5 µM), 93.8%; in [14] (measured here: cisplatin combination, at 0.5 µM) it was 45.8%; in test [14] (measured here: cisplatin combination, at 5 µM), 95.6%. Besides, the inhibition in test [15] (at 0.5 µM) was -10.6% (inactive); in [15] (cisplatin combination, at 0.5 µM), 42.8%; in test [15] (cisplatin combination, at 5 µM) it was 49.8%; in [15] (measured here: BGB IC40 combination 0.05 uM, at 0.05 µM), -13%; in test [15] (single agent, at 5 µM) it was 75.3%; in test [16] (at 0.5 µM), -1.35% (inactive). Further, the inhibition was 70.8% in test [16] (cisplatin combo, at 5 µM); -3.01% in [16] (measured here: BGB IC40 combination, at 0.05 µM); -18.9% in test [16] (measured here: combination with cisplatin, at 0.5 µM); 55.2% in [16] (single agent, at 5 µM); 65.5% (inactive) in [17] (at 0.5 µM); 74% in test [17] (setting [21]). Moreover, the inhibition in test [17] (setting [22]) amounted to 61.2%; in test [17] (single agent, at 0.05 µM) it was 43.2%; in test [17] (single agent, at 5 µM), 99.2%. Further, the fluorescence ratio (interference) in [3] is 0.5 (active). In addition, the AC50 – broadly, the midpoint of the concentration-response curve, whichever way the signal moves – in test [4] is 0.417 µM (active); in [5], 18.7 µM (active); in test [6], 2.35 µM (active); in [7] it was 6.62 µM (active); in test [8], 23.5 µM (active). In [9], the IC50 – broadly, the concentration needed to halve the response being measured – is 18.6 µM (active). The call in test [10] was inactive.
Compound `O=c1[nH]cnc2[nH]ncc12` returned an inclusion score in [18] of 2. Further, in test [1], the period change was 0.19 h (inactive). For the same compound, the parasite load remaining in test [19] is 54% (inactive) and 101% (inactive) and 124% (inactive). Further, the viability (commonly a read-out of living cells in per cent, often relative to untreated cells) in test [19] is 90.8% and 70.7% and 94.2%. Further, the inhibition in [2] is -4% (inactive). Also, the fluorescence ratio (interference) in [3] is 0.9 (inactive). The compound was called inactive in test [4], in [5], in test [6], in test [7], in test [8] and in [20]. Further, the compound was called inactive in [9] and in [10].
For the compound `NNCCc1ccccc1`, the inclusion score in [18] turned out to be 2. Moreover, the period change in test [1] was 0.145 h (inactive). Moreover, the inhibition in test [2] is -1% (inactive). In [3], the fluorescence ratio (interference) is 0.9 (inactive). The compound was called inactive in test [4], in [6], in test [8], in test [20], in test [9] and in [10]. Also, the AC50 is 9.35 µM (active) in test [5] and 13.2 µM (active) in test [7].
The compound `COc1ccc(Cl)cc1C(=O)NCCc1ccc(S(=O)(=O)NC(=O)NC2CCCCC2)cc1` showed an inclusion score in [18] of 2. For the same compound, in test [1], the period change was 0.16 h (inactive). For the same compound, the inhibition in test [2] is 1% (inactive). In addition, the fluorescence ratio (interference) in [3] is 1 (inactive). For the same compound, the compound was classed as inactive in test [10].
Turning to `N[C@@H]1CONC1=O`, in [18], the inclusion score was 2. In addition, the period change in [1] is 0.11 h (inactive). Moreover, in [2], the inhibition is -2% (inactive). Moreover, in test [3], the fluorescence ratio (interference) was 0.9 (inactive). Besides, the call in [4], in test [5], in [6], in test [7], in [8] and in [20] was inactive. The compound was called inactive in test [9] and in test [10].

The values are drawn from PubChem BioAssay.
